# According to PubChem BioAssay (Tox21):
# Several values for one entry are separate records, joined by “and”; a condition that tells them apart may be missing. Equal entries are not always repeated. Records with an inconclusive call do not appear. More than one record can exist for a structure, and the calls need not agree. Activity calls are given as the source filed them. Calls follow the shape of the dose curve; as a rule, active = well fitted inhibition curve with a large enough effect in the repeat runs; inconclusive = weak or mixed curves; inactive = no such curve, though single readings can be large or run the other way.
# Target: Cytochrome P450 1A2 (Homo sapiens) (UniProt P05177)
# Sequence (P05177 whole entry, looked up): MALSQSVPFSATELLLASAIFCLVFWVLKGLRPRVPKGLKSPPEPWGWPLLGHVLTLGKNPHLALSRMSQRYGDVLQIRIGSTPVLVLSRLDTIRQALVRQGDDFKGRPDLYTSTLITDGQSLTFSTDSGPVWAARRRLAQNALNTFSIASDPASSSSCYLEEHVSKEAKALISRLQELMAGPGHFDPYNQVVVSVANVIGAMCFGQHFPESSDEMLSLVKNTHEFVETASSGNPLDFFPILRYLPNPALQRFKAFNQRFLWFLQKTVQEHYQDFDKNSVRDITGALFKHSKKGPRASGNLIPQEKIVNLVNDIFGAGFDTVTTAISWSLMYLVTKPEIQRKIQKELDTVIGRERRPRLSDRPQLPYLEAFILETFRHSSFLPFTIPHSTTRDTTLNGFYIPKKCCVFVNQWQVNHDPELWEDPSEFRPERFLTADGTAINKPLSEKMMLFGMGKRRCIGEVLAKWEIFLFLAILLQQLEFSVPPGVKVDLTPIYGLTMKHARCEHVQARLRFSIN
# Test: Cytochrome P450 Family 1 Subfamily A Member 2 (CYP1A2) small molecule antagonists: luciferase reporter qHTS assay (AID 1671199); also: nearly all actives have a fitted effect of over 50% in size
# Details: P450-Glo CYP1A2 enzyme, luciferin luminescence, 1 h; series mostly up to 115 µM
# How it was run: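 Compounds were incubated with CYP1A2 and a luminogenic proluciferin substrate for 10 min at room temperature before the reaction was started with NADPH regeneration solution. After 1 h, detection reagent was added and light output, proportional to CYP activity, was recorded.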
# Potency is read from the fitted curve at half-maximal effect.
row,Structure (SMILES),Potency
1,O=C1CCCCC1,inactive
2,OCC1CCCO1 (configuration not stated),inactive
3,C=C1C2CCC(C2)C1(C)C (configuration not stated),inactive and 39.9 µM (active)
4,CCC(C)C=O (configuration not stated),inactive
5,Cc1cc(Cc2ccc(N)c(C)c2)ccc1N,6.33 µM (active) and 14.2 µM (active)
6,CC(=O)Nc1ccc(C(=O)O)cc1,inactive
7,CC1Cc2ccccc2N1NC(=O)c1ccc(Cl)c(S(N)(=O)=O)c1 (configuration not stated),inactive
8,Oc1c(Cl)cc(Cl)c(Cl)c1Cl,62 µM (active) and 63.3 µM (active)
9,Nc1c(S(=O)(=O)O)cc(Br)c2c1C(=O)c1ccccc1C2=O,3.24 µM (active) and 2 µM (active)
10,CCCCNC(N)=O,inactive
11,CCCCC/C=C\C/C=C\CCCCCCCC(=O)OC,35.6 µM (active)
12,C=C(C#N)C(=O)OCC,inactive
13,Oc1ccc(OCc2ccccc2)cc1,19.6 µM (active) and 15.5 µM (active)
14,CCOC(=O)/C=C\C(=O)OCC,inactive
15,OCCOCCOCCOCCO,39.9 µM (active)
16,O=C(O)c1cc(-c2ccccc2)nc2ccccc12,36.9 µM (active)
17,CC1COc2ccccc2N1C(=O)C(Cl)Cl (configuration not stated),79.5 µM (active) and inactive
18,COC(=O)Nc1nc2ccc(Sc3ccccc3)cc2[nH]1,12.6 µM (active)
19,CC1=CC[C@H]2C[C@@H]1C2(C)C,inactive
20,CCOC(=O)C1OC1c1ccccc1 (configuration not stated),32.4 µM (active) and 22.4 µM (active)
21,OC[C@@H](O)[C@H](O)[C@H](O)[C@@H](O)CO,inactive
22,COC(=O)c1ccc(C(=O)OC)cc1,25.5 µM (active) and 10 µM (active)
